Screening results from PubChem.
mHTT-CaM PPI inh: mutant huntingtin-calmodulin interaction inhibitors – biochemical, AlphaScreen, primary screen; inhibition, % at 15 µM; P42858; 3.6% of 190,000 active; AlphaScreen His-mHTT/GST-CaM binding, luminescence;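 further: 0% = both proteins with DMSO and 100% = one protein alone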
Target sequence (P42858 whole entry, looked up, stated change not applied): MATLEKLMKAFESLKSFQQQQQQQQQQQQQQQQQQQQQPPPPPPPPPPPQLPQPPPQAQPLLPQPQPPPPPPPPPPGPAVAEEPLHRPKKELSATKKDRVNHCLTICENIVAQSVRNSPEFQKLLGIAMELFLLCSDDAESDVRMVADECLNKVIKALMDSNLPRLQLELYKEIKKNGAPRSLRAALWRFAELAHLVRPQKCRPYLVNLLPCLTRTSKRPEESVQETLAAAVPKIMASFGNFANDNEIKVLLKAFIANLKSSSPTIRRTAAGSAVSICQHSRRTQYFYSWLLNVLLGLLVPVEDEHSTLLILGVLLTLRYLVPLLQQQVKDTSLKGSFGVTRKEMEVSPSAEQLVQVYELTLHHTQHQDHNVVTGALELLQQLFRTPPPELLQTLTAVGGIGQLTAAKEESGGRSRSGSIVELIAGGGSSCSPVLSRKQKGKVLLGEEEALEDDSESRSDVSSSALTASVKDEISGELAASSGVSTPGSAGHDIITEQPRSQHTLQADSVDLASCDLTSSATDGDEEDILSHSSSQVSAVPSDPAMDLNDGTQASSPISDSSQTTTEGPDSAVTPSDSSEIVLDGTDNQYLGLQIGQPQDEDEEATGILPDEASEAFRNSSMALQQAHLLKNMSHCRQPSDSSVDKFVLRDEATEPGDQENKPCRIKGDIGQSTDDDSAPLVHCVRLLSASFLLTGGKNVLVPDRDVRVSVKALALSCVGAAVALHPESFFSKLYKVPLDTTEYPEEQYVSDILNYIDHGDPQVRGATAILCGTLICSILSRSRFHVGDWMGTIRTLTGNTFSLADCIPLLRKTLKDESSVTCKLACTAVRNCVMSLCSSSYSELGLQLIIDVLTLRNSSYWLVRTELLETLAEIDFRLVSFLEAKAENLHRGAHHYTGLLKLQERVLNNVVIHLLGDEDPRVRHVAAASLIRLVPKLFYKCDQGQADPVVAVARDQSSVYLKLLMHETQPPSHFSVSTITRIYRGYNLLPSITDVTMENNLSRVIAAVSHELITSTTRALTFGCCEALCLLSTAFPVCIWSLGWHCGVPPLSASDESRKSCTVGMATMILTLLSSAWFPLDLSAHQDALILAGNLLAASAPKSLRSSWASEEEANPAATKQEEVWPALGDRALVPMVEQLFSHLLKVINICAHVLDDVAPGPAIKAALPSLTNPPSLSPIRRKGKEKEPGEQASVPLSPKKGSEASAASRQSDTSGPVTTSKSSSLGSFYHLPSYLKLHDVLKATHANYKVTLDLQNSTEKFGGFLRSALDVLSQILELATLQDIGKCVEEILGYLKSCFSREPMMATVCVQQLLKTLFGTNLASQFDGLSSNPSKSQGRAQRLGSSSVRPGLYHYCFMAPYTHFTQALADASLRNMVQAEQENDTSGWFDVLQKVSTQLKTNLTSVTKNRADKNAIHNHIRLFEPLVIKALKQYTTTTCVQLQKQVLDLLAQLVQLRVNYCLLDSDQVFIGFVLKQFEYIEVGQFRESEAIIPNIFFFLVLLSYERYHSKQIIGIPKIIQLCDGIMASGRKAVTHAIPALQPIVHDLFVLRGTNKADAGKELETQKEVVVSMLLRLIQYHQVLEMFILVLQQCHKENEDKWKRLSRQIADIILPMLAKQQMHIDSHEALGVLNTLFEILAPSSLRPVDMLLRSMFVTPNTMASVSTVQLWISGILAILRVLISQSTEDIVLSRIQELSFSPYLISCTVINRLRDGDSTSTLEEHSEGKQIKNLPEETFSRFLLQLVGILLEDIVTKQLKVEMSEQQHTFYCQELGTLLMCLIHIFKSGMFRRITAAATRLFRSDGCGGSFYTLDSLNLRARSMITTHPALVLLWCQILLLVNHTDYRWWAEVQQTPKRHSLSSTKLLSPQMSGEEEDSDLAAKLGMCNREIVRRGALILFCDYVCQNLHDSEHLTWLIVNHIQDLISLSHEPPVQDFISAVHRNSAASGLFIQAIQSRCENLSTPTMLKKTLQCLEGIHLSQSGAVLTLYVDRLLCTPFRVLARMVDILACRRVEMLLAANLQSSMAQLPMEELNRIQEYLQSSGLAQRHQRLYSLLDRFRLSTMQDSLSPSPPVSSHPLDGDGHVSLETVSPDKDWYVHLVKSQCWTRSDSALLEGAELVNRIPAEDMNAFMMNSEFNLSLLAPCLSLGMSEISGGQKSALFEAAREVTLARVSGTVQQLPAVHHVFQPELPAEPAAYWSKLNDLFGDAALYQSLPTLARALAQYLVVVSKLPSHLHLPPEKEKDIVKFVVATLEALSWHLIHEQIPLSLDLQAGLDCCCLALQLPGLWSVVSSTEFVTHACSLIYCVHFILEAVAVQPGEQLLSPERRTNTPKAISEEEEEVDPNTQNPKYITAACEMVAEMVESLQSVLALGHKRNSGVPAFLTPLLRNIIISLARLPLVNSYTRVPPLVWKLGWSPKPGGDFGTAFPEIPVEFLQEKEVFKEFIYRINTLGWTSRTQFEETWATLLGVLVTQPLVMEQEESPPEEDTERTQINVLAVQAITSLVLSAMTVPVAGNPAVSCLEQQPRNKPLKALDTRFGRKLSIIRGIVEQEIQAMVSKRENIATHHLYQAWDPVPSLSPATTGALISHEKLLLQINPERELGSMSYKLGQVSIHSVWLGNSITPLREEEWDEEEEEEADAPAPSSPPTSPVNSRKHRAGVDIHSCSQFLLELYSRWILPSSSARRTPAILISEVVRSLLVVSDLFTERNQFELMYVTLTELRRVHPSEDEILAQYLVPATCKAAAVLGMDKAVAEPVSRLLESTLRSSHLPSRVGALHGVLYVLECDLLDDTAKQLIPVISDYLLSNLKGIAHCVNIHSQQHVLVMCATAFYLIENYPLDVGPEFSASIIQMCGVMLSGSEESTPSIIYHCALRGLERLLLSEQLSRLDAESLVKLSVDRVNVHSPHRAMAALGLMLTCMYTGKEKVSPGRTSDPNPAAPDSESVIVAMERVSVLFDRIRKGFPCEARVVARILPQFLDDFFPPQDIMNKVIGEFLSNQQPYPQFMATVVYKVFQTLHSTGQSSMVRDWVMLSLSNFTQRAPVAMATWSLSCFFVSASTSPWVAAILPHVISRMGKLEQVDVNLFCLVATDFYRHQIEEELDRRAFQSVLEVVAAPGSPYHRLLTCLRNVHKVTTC
Pf apPOL inh: Pf-apPOL inhibitors, biochemical, fluorescence. Plasmodium falciparum apicoplast DNA polymerase (apPOL). Recombinant Pf-apPOL, molecular beacon fluorescence, 1.5 h. inhibition, % at 10 µM. 0.25% of 210,000 active. AID 1794808, 2022
* hit, by the source's call; nt = no result given. A selection: hits, their analogues and other compounds. The true share with any hit is near 3.5%. No stated cut-off is given here; in the data, active means inhibition above about 50%; inactive means the rest.

SMILES | mHTT-CaM PPI inh | Pf apPOL inh
OC(CN1CCN(c2ccccc2)CC1)Cn1c2ccccc2c2ccccc21 (centres undefined) | 12 | -5
O=C(CN1C(=O)C(c2ccccc2)=NC12CCCCC2)Nc1cccc(Cl)c1 | 89* | -11
CSc1cccc(NC(=O)N2CCN(C)c3ccccc32)c1 | 80* | -4
O=c1cc(CO)oc(C(Nc2ccccn2)c2cccc([N+](=O)[O-])c2)c1O (centres undefined) | 14 | 10
Cc1ccc(S(=O)(=O)c2cc3c(=O)n4ccccc4nc3n(Cc3ccco3)c2=N)cc1 | 52* | 2
Cc1cc(C)cc(NC(=O)C2CCCN(C(=O)c3ccccc3F)C2)c1 (centres undefined) | 97* | -23
CC(=O)Nc1cc2nc3ccccc3nc2cc1NC(C)=O | 1 | -3
O=C(Nc1ncccn1)c1c(O)c2cccc3c2n(c1=O)CCC3 | 56* | -6
Cc1ccc(N2C(=O)C(C)SC23C(=O)Nc2ccccc23)cc1 (centres undefined) | 1 | 2
Cc1ccc(C)c(-c2noc(-c3c(O)c4ccccc4[nH]c3=O)n2)c1 | -7 | -12
Cc1ccccc1CN1C(=O)C(=O)c2cc(Cl)ccc21 | 51* | -5
Cc1ccc(-n2nc(C)c3c2OC(N)=C(C#N)C3c2c(F)cccc2Cl)cc1 (centres undefined) | 10 | 0
O=C(N1CCN(c2cccc(Cl)c2)CC1)C1(S(=O)(=O)c2ccc(Cl)cc2)CC1 | 13 | -5
Cn1nc(COCc2ccccc2)c2c1CCN(S(=O)(=O)c1ccccc1)C2 | 27 | 0
CC(C)c1ccc(Cc2nnc(NC3CCCC3)[nH]c2=O)cc1 | -6 | -7
CC(C)c1ccc(C(=O)N2CCCC2COc2ccc(C(=O)N3CCOCC3)cc2)cc1 (centres undefined) | 10 | 52*
NCCCNc1c(Cl)cccc1[N+](=O)[O-] | 6 | -6
CCn1c(-c2cc(NC(=O)C3CC3)n[nH]2)cc2ccc(OC)cc21 | 27 | -4
CN(CC(=O)N1N=C(c2cccs2)CC1c1ccccc1)C(=O)C1CCC1 (centres undefined) | 6 | -2
CC(=O)NC(c1ccc(C(C)C)cc1)c1ccc2cccnc2c1O (centres undefined) | 100* | -34
COc1ccc(C(=O)NC(Nc2ccc(C)cc2C)C(Cl)(Cl)Cl)cc1 (centres undefined) | 8 | 3
CCn1cc(CN2CCC(C(=O)NCc3cccc(OC)c3)CC2)c2ccccc21 | 12 | -4
N#C/C(=C\c1cn[nH]c1-c1ccccc1)S(=O)(=O)c1ccc(Cl)cc1 | 89* | 12
COc1ccccc1N(CC(N)=O)S(=O)(=O)c1ccccc1 | -6 | -5
CC(=O)Nc1ccc2c(=O)cc(-c3ccc(C(C)(C)C)cc3)oc2c1 | 1 | -11
SMILES | mHTT-CaM PPI inh | Pf apPOL inh
O=C(O)C1Sc2c(sc(=O)n2Cc2ccc(Cl)cc2)C2c3ccccc3OC(=O)C12 (centres undefined) | 40 | -1
Cc1cc(NC(=O)C2Oc3ccccc3NC2=O)ccc1Br (centres undefined) | -8 | -1
CN1CC=C(/C=C/c2ccco2)CC1 | -7 | nt
Cc1ccc(C(=O)Nc2ccc3c(N4CCOCC4)ncnc3c2)cc1 | 6 | -5
O=c1[nH]c2ccnc(Cl)c2[nH]1 | 3 | nt
COC(=O)c1cnc2nc(C)ccc2c1Nc1ccc(Br)cc1C | 94* | -15
O=C(Nc1ccc(Br)cc1)c1cc(S(=O)(=O)NC2CCCCC2)ccc1Cl | 11 | 18
CN1C(=O)c2cccnc2Sc2cc(C(=O)NCc3ccc(Cl)cc3)ccc21 | 4 | -13
O=C(c1ccc2c(c1)CC(=O)N2Cc1ccccc1)N1CCN(c2ccccn2)CC1 | 54* | -1
CC1=N/C(=C\c2ccc([N+](=O)[O-])cc2)C(=O)N1c1ccc(Cl)cc1C | 15 | -3
O=C1NC2(CCN(C(=O)Cc3cccc(F)c3)CC2)Nc2cc(Cl)ccc21 | 1 | 4
CC12CCC3c4cc(Br)c(O)cc4CCC3C1CCC2O (centres undefined) | 11 | -2
COc1cc(OC)c2c(c1C(CCN1CCCC(C)C1)c1ccc(N(C)C)cc1)OC(=O)CC2c1ccc(N(C)C)cc1 (centres undefined) | 100* | -4
O=C(c1ccsc1)N1CCCn2nc(-c3ccc(Cl)cc3)cc2C1 | 42 | 0
O=Cc1ccc(OCC(=O)O)c(I)c1 | -2 | -16
COc1ccc(NC(=O)c2ccc(-c3ccc(Cl)cc3)o2)cc1OC | 59* | -18
N#CC(C(=O)Nc1ccc(F)cc1)=C1SCC(=O)N1c1ccccc1 | -15 | -9
C[C@@H](c1ccccc1)N1C[C@@H](COCc2ccccc2)Oc2cc(N3CC[C@@H](O)C3)ccc2S1(=O)=O | 56* | -4
c1coc(-c2nc3sc(-c4ccco4)nc3s2)c1 | 100* | -18
CC(=O)c1ccc(C(=O)Nc2ccc3ncsc3c2)cc1 | 7 | 7
COc1ccc(OC)c(/C=C2\C(=O)Nc3ccc(Br)cc32)c1 | 54* | -1
COCc1c(C(=O)O)nnn1-c1ccc(F)c(F)c1 | -3 | -1
CCOc1ccc(CNC2CCN(c3ccc(C(=O)NC4CC4)cn3)C2)cc1 (centres undefined) | -5 | -4
Cc1nc2c(C(=O)NC3CCCCC3)cnn2c(C)c1Cc1cccc(Cl)c1 | 61* | 12
COc1ccc(C(=O)N2CCCC(c3ccnc(Nc4cccc(F)c4)n3)C2)cc1 (centres undefined) | 64* | -1
SMILES | mHTT-CaM PPI inh | Pf apPOL inh
Cc1ccc(-n2c(O)cnc2Nc2nc(C)cc(C)n2)cc1 | 2 | 24
Cc1ccc(C)c(Cc2c(C)nc3c(C(=O)NC4CCCCC4)cnn3c2C)c1 | -1 | 1
CC[C@@H]1CC=C[C@H]2[C@H]1C(=O)N(Cc1ccccc1)[C@H]2c1ccoc1 | 85* | -1
O=C1c2ccccc2C(=O)c2c(NC(=O)C(F)(F)F)ccc(Cl)c21 | 17 | 7
COc1ccc(C2=NC3(CCN(CC(=O)Nc4ccc(C)cc4C)CC3)NC2=O)cc1 | 20 | 1
C=CCN1C(=O)C(O)(CC(=O)c2ccc(OC)c([N+](=O)[O-])c2)c2ccccc21 (centres undefined) | 15 | -1
CCOC(=O)CCC(=O)Nc1nnc(-c2csc(C)n2)o1 | 61* | 2
Cc1ccnc(SC(=O)N2c3ccccc3Sc3ccccc32)n1 | 0 | -7
O=C(Nc1ccc2c(c1)OCO2)c1ccccc1Cl | -5 | -6
COc1ccc(Cl)cc1S(=O)(=O)n1nnc2ccccc21 | 18 | -1
CC(C)c1ccc(S(=O)(=O)NCCC2CCN(C(=O)c3ccccc3)CC2)cc1 | 51* | -1
Cc1ccccc1-c1noc(C2CCCN2C(=O)Nc2ccccc2F)n1 (centres undefined) | -14 | -3
Cc1ccc(NC(=O)C2CCCN(c3cnn(C)c(=O)c3)C2)cc1C (centres undefined) | 1 | -3
CCC(=O)NCc1nc2c(n1CC)CN(S(=O)(=O)c1cccs1)CC2 | 8 | -4
COc1ccccc1C1CC(c2ccccc2O)=NC2(CCN(C(C)=O)CC2)N1 (centres undefined) | 41 | 0
O=C(c1ccco1)N1CCCC2(C1)Nc1ccccc1NC2=NC1CCCC1 (centres undefined) | 79* | -1
CCCS(=O)(=O)N1CCCC(C)(C(=O)NCc2ccc(OC)cc2)C1 (centres undefined) | -4 | 2
Cc1ccc(C)c(S(=O)(=O)N=C2C=CC(=O)C=C2)c1 | 51* | -4
C=CCN1C(=O)NC(=O)/C(=C/c2ccc(-c3ccc([N+](=O)[O-])cc3C)o2)C1=O | 5 | 3
CCOc1ccc2c(C)nc(N=C(N)NC(=O)CC)nc2c1 | -5 | -1
COc1ccc(NC(=O)C2CC(=O)NC(=Nc3ccc(C)c(C)c3)S2)cc1 (centres undefined) | 2 | -6
